# KB-V1 cytotox = qHTS assay for MDR1-selective chemotherapeutics: Primary screen using the drug-selected MDR subline cells KB-V1; 3.4% of 400,000 active; KB-V1 MDR cells viability, CellTiter-Glo, 72 h; AID 1347076, 2019; Potency, µM (doses to about 46.1 µM), most hits filed as cytotoxic; note: potency is the fitted concentration of half-maximal effect; % is set by controls: 0 for no effect and ±100 for the full control effect; nearly all actives have a fitted effect of over 60% in size
#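 qHTS viability screen in drug-selected KB-V1 MDR cells: 72 h compound treatment at 37 degrees C, ATP luminescence end point.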
# KB-3-1 cytotox = qHTS assay for MDR1-selective chemotherapeutics: Primary screen using the parental adenocarcinoma cell KB-3-1. KB-3-1 viability, CellTiter-Glo ATP luminescence, 72 h. Potency, µM (top dose mostly 46.1 µM), actives largely listed as cytotoxic. 1.4% of 400,000 active; note: potency is the fitted concentration of half-maximal effect; % is set by controls: 0 for no effect and ±100 for the full control effect; nearly all actives have a fitted effect of over 60% in size
#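 KB-3-1 parental drug-naive adenocarcinoma cells in DMEM/10% FBS, incubated 72 h at 37 C with pin-transferred compounds across a concentration series. Viability by CellTiter-Glo luminescence; concentration-response curves fitted after normalization.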
# MCF10A rerep = A quantitative high throughput screen for small molecules that induce DNA re-replication in MCF 10a normal breast cells | Potency, µM (top dose mostly 46.1 µM), for inactives: top-dose activity, positive = re-replication, usual class: activators | 2.9% of 350,000 active | MCF 10A DNA re-replication, Hoechst nuclear intensity, 48 h | AID 624296, 2012; note: potency is the fitted concentration of half-maximal effect; % of control where 0% means no effect; nearly all actives have a fitted effect of over 50% in size
# KCNH2 WT inh = qHTS for Inhibitors of KCHN2 3.1: Wildtype qHTS; U2OS, BacMam KCNH2, thallium flux FluxOr; active compounds read low; activity change, % at 1.84 µM; 0.37% of 340,000 active;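 active = maximum activity change below -70%; inconclusive = maximum activity change between -70% and -50%; inactive = maximum activity change above -50%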; note: % is set by controls: 0 for no effect and ±100 for the full control effect
#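 U2OS cells were transduced with wild-type KCNH2 virus (2.03 x 10^8 / mL) for 4 h at room temperature, then cultured overnight at 37 C. Thallium flux was read with FluxOr dye. Rate constants were normalized to DMSO controls.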
# SW480 rereplic = A quantitative high throughput screen for small molecules that induce DNA re-replication in SW480 colon adenocarcinoma cells | SW480 DNA re-replication, Hoechst DNA content imaging, 48 h | Potency, µM (doses to about 46.1 µM), for the others: top-dose re-replication activation, actives largely listed as activators | 1.8% of 340,000 active; note: potency is the fitted concentration of half-maximal effect; % of control where 0% means no effect; nearly all actives have a fitted effect of over 55% in size
#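 Treated cells incubate 48 hr (37 C, 5% CO2), are stained 40 min with Hoechst, and nuclear fluorescence is enumerated; a rise in nuclei with high DNA signal marks re-replication.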
# KCNH2 3.1 block = qHTS for Inhibitors of KCHN2 3.1: Mutant qHTS; AID 720553, 2013; activity change, % (tested at about 1.8 µM); 0.95% of 340,000 active; U2OS KCNH2 3.1, thallium flux FluxOr; active compounds read low;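 active = maximum activity change below -70%; inconclusive = maximum activity change from -70% to -50%; inactive = maximum activity change above -50%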;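 note: thallium influx rate constant from kinetic fluorescence after stimulation buffer; % is set by controls: 0 for no effect and ±100 for the full control effect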
#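 Kinetic fluorescence (2 min after stimulation buffer) measures Tl+ influx through KCNH2 3.1 expressed by viral transduction in U2OS cells; the rate constant is normalized against DMSO controls serving as positive and negative references.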
# * = called active by the depositor; i = inactive; ? = inconclusive; nt = no result shown; [ ] = remark or other dose. A selection: hits, their analogues and other compounds. The true share with any hit is near 7.6%. Unless noted, calls come from the whole dose curve; as a rule, active = well fitted curve in the direction sought with a large enough effect; inconclusive = small, poorly fitted or top-dose-only effect, or another doubt; inactive = no such curve, though single readings can be large; an effect the other way counts as inactive or inconclusive.
SMILES,KB-V1 cytotox,KB-3-1 cytotox,MCF10A rerep,KCNH2 WT inh,SW480 rereplic,KCNH2 3.1 block
C[C@@H](C(=O)NCC1CC1)[C@@H]1C[C@@]1(C)[C@@H](NC(=O)OCc1ccccc1)c1ccccc1,i,i,8.1%,8.9,?,-1.4
COc1ccc(S(=O)(=O)N2CCN(CC(=O)NC(Cc3ccccc3)C(C)=O)CC2)cc1 (stereo unspecified),i,i,-1.5%,-1.6,2.1%,3.6
Cc1ccnc(N2CCCC(C(=O)Nc3cccc(C)c3C)C2)n1 (stereo unspecified),i,i,-4.2%,-3.1,4.8%,-13.7
CCOC(=O)c1sc(Nc2nc(C)cc(C)n2)nc1C,9.2µM*,?,?,-1.5,?,-19.1
COc1cc(NS(=O)(=O)c2ccc(NC(=S)NC(=O)/C=C/c3ccco3)cc2)ncn1,?,i,-9.9%,-5.7,-0.7%,-4.4
O=C(CN(C(=O)CCC(=O)Nc1ccccn1)c1ccc2c(c1)OCO2)NCc1ccc(F)cc1,i,i,-1.5%,8.0,-1.8%,11.0
Cc1cc(C)c2c3c(sc2n1)C(c1cccc(F)c1)C(C#N)=C(N)O3 (stereo unspecified),?,i,8.2µM*,1.6,18.4µM*,-1.7
Cc1cn(C)c(CC(=O)Nc2cccc(Cl)c2C)c1C(=O)O,i,i,nt,nt,nt,nt
C=CCSc1nc2sc3c(c2c(=O)n1-c1ccc(C)cc1)CCN(C)C3,?,i,18.8%,-0.3,-7.0%,1.7
CC(C)NC(=O)N(C)C[C@@H]1OCc2cnnn2CCCC(=O)N([C@H](C)CO)C[C@H]1C,i,i,nt,-1.7,nt,-29.1
O=C(Nc1ccn(CCCN2CCN(c3ccccc3)CC2)c(=O)n1)OCc1ccccc1,?,?,nt,42.4,nt,-72.1*
O=c1c2cc(C(F)(F)F)ccc2sn1-c1ccccc1,20.6µM*,?,nt,1.3,nt,-22.5
CCOC(=O)Oc1c(OC)cc(C(=O)O[C@@H]2C[C@@H]3CN4CCc5c([nH]c6cc(OC)ccc56)[C@H]4C[C@@H]3[C@H](C(=O)OC)[C@H]2OC)cc1OC,?,?,?,-18.6,?,-7.3
CC(=O)Nc1ccc(CC(=O)NCCC(c2ccccc2)c2ccccc2)cc1,i,i,?,-7.2,20.6µM*,-14.9
CC(=O)Nc1cccc(OCCCOc2cccc([N+](=O)[O-])c2)c1,9.2µM*,i,8.2%,1.3,?,nt
COC(=O)C1=C(C)N(Cc2ccccc2)C(=NCc2cccc(Cl)c2)N[C@H]1c1cccc(F)c1,20.6µM*,?,?,-15.1,?,?
CCOc1ccc(C(=O)C(CCC(CN(C)C)C(=O)c2ccc(OCC)cc2)CN(C)C)cc1 (stereo unspecified),i,?,?,-34.7,3.66µM*,-10.1
COc1cccc(-c2nnc3n(Cc4ccccc4Cl)c(=O)c4ccccc4n23)c1O,i,i,nt,nt,nt,nt
COCC(C)NS(=O)(=O)c1ccc(NC(=O)c2ccccn2)cc1 (stereo unspecified),?,i,0.0%,-8.4,-5.3%,1.8
CCOC(=O)CSc1nc(-c2ccccc2)cc(C(F)(F)F)c1C#N,i,i,nt,nt,nt,nt
COc1ccc(/C=C/C(=O)c2oc3ccc(F)cc3c2C)cc1,i,i,9.4%,-11.1,-3.5%,-3.4
O=C1C=C(N2CCOCC2)c2cccc3cccc1c23,?,i,nt,-0.7,nt,29.4
O=C(c1ccccc1NS(=O)(=O)c1ccc2c(c1)OCCO2)N1CCOCC1,i,i,6.51µM*,1.1,11.6µM*,9.7
CCc1cccc(NC(=O)Cc2ccc(OC)c(OC)c2)c1,16.4µM*,?,12.5%,-4.6,-6.0%,-4.6
Cc1ccccc1NC(=O)CN1C(=O)N/C(=C\c2ccc(N3CCOCC3)c(F)c2)C1=O,i,i,4.5%,-6.8,0.5%,-6.5
SMILES,KB-V1 cytotox,KB-3-1 cytotox,MCF10A rerep,KCNH2 WT inh,SW480 rereplic,KCNH2 3.1 block
Cc1cc(OCC(=O)N(Cc2cccs2)C2CCS(=O)(=O)C2)ccc1Cl (stereo unspecified),i,i,-2.4%,-2.8,-3.2%,-7.9
CCOC(=O)c1[nH]c(C)c(/C(O)=C2\C(=O)C(=O)N(CCCN3CCOCC3)C2c2cccs2)c1C (stereo unspecified),?,?,9.2µM*,6.2,13µM*,-0.5
CC(C)c1ccc2oc(-c3ccc(N)cc3)nc2c1,20.6µM*,?,10.5%,-2.2,12.3%,3.1
CSc1nc2ccc(S(=O)(=O)NC3CCCCC3)cc2s1,16.4µM*,?,2.2%,-11.6,-9.3%,7.2
CC(C)c1nc(N2CCN(C(=O)c3ccccc3)CC2)c(C#N)c2c1COC(C)(C)C2,?,?,?,-8.0,17.4%,-21.6
O=c1cc(CN2CCN(C/C=C/c3ccccc3)CC2)c2cc(O)ccc2o1,?,?,?,-132.9*,?,-98.6*
C=C(C)CNC(=S)N/N=C(\C)c1ccc(OC)cc1,16.4µM*,?,7.9%,-1.9,17.7%,7.0
Cc1cc(NC(=O)/C=C/c2ccco2)ccc1NC(=O)c1ccccc1,i,i,17.3%,-12.1,11.4%,3.0
CCc1nnc(NC(=O)CSc2nc3c([nH]c4ccccc43)c(=O)n2-c2ccc(C)cc2)s1,i,i,nt,nt,nt,nt
COc1ccc(CNC(=O)Nc2cn(CC(C)C)c(=O)c3ccccc23)cc1,i,i,nt,nt,nt,nt
COc1cccc(NC(=O)CN(C)C(=O)Cc2ccc3c(c2)CCC3)c1,14.6µM*,i,1.8%,-4.7,-4.3%,5.2
COc1cc(OC)c2c(-c3cccc(-c4ccc(OC)c(OC)c4)c3)cc(=O)oc2c1,i,i,1.3µM*,-18.6,2.06µM*,-32.6
Cc1c([N+](=O)[O-])cnc2ccccc12,i,i,nt,nt,nt,nt
NS(=O)(=O)c1cccc(NC(=O)CSc2nc3ccccc3c(=O)n2CCCN2CCOCC2)c1,i,i,10.7%,30.3,-6.3%,5.1
CC(NC(=O)c1cccs1)C(S)c1ccccc1 (stereo unspecified),i,i,-23.4%,-1.2,-40.8%[1.84 µM],-8.9
O=C(CCCNC(=O)/C(=C\c1ccc(F)cc1)NC(=O)c1ccccc1)OCc1ccccc1,i,i,8.2%,-20.4,-5.5%,-40.7

# Screening results from PubChem.
